Results from PubChem BioAssay AID1851 (National Center for Advancing Translational Sciences (NCATS), 2009).
Out of some 16,000 compounds screened, about 5,800 (36%) were called active. About 23% were inconclusive and are not listed. Some of the results follow. A number with no mark means an inactive call. The call rests on the fitted dose curve; in most records, active means well fitted curve in the direction sought with a large enough effect; inconclusive means small, poorly fitted or top-dose-only effect, or effect the other way; inactive means no such curve, though single readings can be large or run the other way.

Molecular target: Cytochrome P450 2C19 (Homo sapiens) (UniProt P33261)
Assay: Cytochrome panel assay with activity outcomes
Details: recombinant CYP, pro-luciferin dealkylation, luminescence, p450-cyp2c19; series mostly up to 57.1 µM; activity, negative = inhibition: at the top concentration
On the % scale 0 is the no-effect control and ±100 the full control effect.

Sequence of Cytochrome P450 2C19 (Homo sapiens) (P33261 whole entry, looked up): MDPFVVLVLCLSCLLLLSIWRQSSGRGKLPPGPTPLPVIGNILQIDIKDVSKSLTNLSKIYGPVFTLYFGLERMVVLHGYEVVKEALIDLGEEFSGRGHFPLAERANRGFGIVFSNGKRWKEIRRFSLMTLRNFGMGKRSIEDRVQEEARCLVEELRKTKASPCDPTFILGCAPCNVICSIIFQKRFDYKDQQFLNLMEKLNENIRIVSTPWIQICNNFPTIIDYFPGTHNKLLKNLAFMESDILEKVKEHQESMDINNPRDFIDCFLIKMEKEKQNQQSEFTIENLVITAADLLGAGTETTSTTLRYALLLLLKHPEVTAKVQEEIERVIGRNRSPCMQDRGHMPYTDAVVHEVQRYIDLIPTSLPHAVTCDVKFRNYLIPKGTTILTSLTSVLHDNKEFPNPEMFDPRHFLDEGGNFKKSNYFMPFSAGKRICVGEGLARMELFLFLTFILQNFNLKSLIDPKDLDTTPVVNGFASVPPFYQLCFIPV

Compound	AC50	activity, negative = inhibition
Cn1cc(C(=O)OCC2CCN(CCNS(C)(=O)=O)CC2)c2ccccc21	–	-2.19%
O=[N+]([O-])c1cccc2c[nH]nc12	–	7.18%
COCc1nnc(NC(=O)CCN2C(=O)c3ccccc3C2=O)s1	–	-6.41%
Cc1cc(C)n(CCCNCC(O)c2ccccc2)n1 (configuration not stated)	–	-21.8%
COCCn1c(=O)c(-c2cc(F)cc(F)c2)nc2cnc(N3CCOCC3)nc21	–	12.7%
COc1ccc(/C(O)=C2\C(=O)C(=O)N(c3cc(C)on3)C2c2ccc(OC)c(OC)c2)cc1OC (configuration not stated)	–	1.84%
NN(CC(=O)O)CC(=O)O	–	14.5% [at 11.4 µM]
Cc1cc(NC(=O)Nc2ccc(N(C)C)cc2)c2cc(F)cc(F)c2n1	15.8 µM (active)	–
COc1ccc2c(c1)c(CC(=O)OCC(=O)O)c(C)n2C(=O)c1ccc(Cl)cc1	–	-14.1% [at 25.6 µM]
CN1CCN(C(c2ccccc2)c2ccccc2)CC1	–	-8.64% [at 25.6 µM]
CCOC(=O)CN1C(=O)Nc2ccc(Br)cc2C1c1ccccc1 (configuration not stated)	3.98 µM (active)	–
CCOC(=O)CNS(=O)(=O)c1cc(-c2nn(C)c(=O)c3ccccc23)ccc1C	3.16 µM (active)	–
CCC(C)NC(=O)C1CCCN(C(=O)NC2CCCCC2)C1 (configuration not stated)	14.1 µM (active)	–
Cc1ccccc1NC(=O)Cn1cnc2c1c(=O)n(C)c(=O)n2C	–	-34.6%
COc1ccc([C@@H]2CC(=O)c3c(O)cc(O)cc3O2)cc1O	5.01 µM (active)	–
O=C(NCCN1CCN(Cc2ccccc2)CC1)C1CC(=O)N(C2CCCC2)C1 (configuration not stated)	–	-9.63%
CN1CCN(c2ncc3nc(-c4ccccc4)c(=O)n(Cc4cccs4)c3n2)CC1	–	-25.6%
CN1CCN(c2nc(-c3ccccc3C(F)(F)F)nc3ccccc23)CC1	–	-31.9%
CCNc1ncc2nc(C)c(=O)n(CCc3ccccc3)c2n1	0.316 µM (active)	–
Cc1cc(=O)oc(C)c1C(=O)NCc1cccnc1	–	12.1%
Cc1cc(=O)oc(C)c1C(=O)NCCCN1CCN(c2ccc(F)cc2)CC1	–	-1.77%
FC(F)(F)c1ccccc1-c1ccc2ncnc(NC3CC3)c2c1	2 µM (active)	–
NCC(=O)Nc1ccc(Cl)cc1C(=O)c1ccc[nH]1	–	-10.9% [at 11.4 µM]

Compound	AC50	activity, negative = inhibition
O=S(=O)(c1ccccc1)N1N=C(c2cccs2)CC1c1ccc(Br)cc1 (configuration not stated)	2 µM (active)	–
COc1ccccc1/C=C/C(=O)c1ccc(Cl)cc1	2.24 µM (active)	–
CO[C@H]1COC(=O)C/C=C\[C@H](C)[C@@H](NS(=O)(=O)c2ccc(C)cc2)COC(=O)CCC[C@@H]1C	–	-36% [at 11.4 µM]
O=C(Nc1ccc(S(=O)(=O)N2CCCCC2)cc1)c1ccc(CN2CCc3ccccc3C2)cc1	7.94 µM (active)	–
CN(C)c1ncc2nc(-c3cccs3)c(=O)n(CCc3ccccc3)c2n1	–	-44.5%
CCOC(=O)N/N=C/c1ccc(F)cc1	–	-26%
CC1(C)OC(=O)NC1=O	–	24.8% [at 25.6 µM]
C#CCCCO/N=C1/C[C@@H](O)[C@@H](O)[C@@H]2[C@@H]3C(=O)N(CCC(=O)OCC)C(=O)[C@H]3CC[C@H]12	–	2.13% [at 11.4 µM]
O=C(Oc1ccccc1)N1CCC2(CC1)CCN(c1ccncc1)CC2	–	-32.8%
O=C(Nc1cc(C(F)(F)F)ccc1-n1cncn1)c1ccc(Br)cc1	2.24 µM (active)	–
O=C(NC12CC3CC(CC(C3)C1)C2)N1CCN(c2nc(-c3ccccc3)cs2)CC1	2.82 µM (active)	–
O=C(COc1cccc2ccccc12)N1c2ccccc2CCc2ccccc21	0.447 µM (active)	–
c1ccc(-c2nc(CSc3n[nH]c(-c4cccs4)n3)cs2)cc1	1.12 µM (active)	–
N#CCCn1c(=O)c(-c2ccc(F)cc2)nc2cnc(N3CCOCC3)nc21	–	-26%
N#CCCn1c(=O)c(-c2cc(F)cc(F)c2)nc2cnc(N3CCOCC3)nc21	–	-6.19%
NCCCCCCCCCCN	–	-14.1%
CCOC(=O)C1(C(=O)O)NC(=O)CC1c1ccccc1 (configuration not stated)	–	-18.1%
O=C(c1ccccc1)c1nc2ccccc2n(CCCn2c(=O)c(C(=O)c3ccccc3)nc3ccccc32)c1=O	1 µM (active)	–
COc1ccc2[nH]cc(CCNc3ncncc3-c3ccc(C(=O)N(C)C)cc3)c2c1	10 µM (active)	–
C/C(CCN1CCc2nc(-c3ccccc3)c(-c3ccccc3)cc2C1)=N\OC[C@@H](O)[C@@H]1O[C@@H]2OC(C)(C)O[C@@H]2[C@H]1O	–	3.78% [at 11.4 µM]
COc1nc(OCCNC(C)=O)nc(N(C)C)n1	–	-15.3%
COc1ccc2[nH]cc(CCNc3ncnc4ccc(-c5ccc6c(c5)OCO6)cc34)c2c1	1.58 µM (active)	–
COc1ccc(NC(=O)CCNS(=O)(=O)c2ccc3c(c2)CCC(=O)N3)cc1	–	-14.5%

Compound	AC50	activity, negative = inhibition
O=c1cc(N2CCOCC2)oc2c(-c3ccccc3)cccc12	–	-23.1%
CC(=O)N1CCN(c2nc(C)nc3sc4c(c23)CCC(C)C4)CC1 (configuration not stated)	4.47 µM (active)	–
CCOC(=O)C1=C(C)N=C2SC(C(=O)OC)=CC(=O)N2C1c1ccc(F)cc1 (configuration not stated)	1.26 µM (active)	–
CCNc1nc(Sc2ccc(C)cc2)cc(C(F)(F)F)n1	11.2 µM (active)	–
COc1cccc2cc3c(=O)oc4ccccc4c3nc12	3.98 µM (active)	–
Cc1ccc(S(=O)(=O)N2CCN(S(C)(=O)=O)C2)cc1	11.2 µM (active)	–
O=S(=O)(O)C1CCNCC1	–	12.3%
S=C(Nc1ccccc1)Nc1ccccc1C#Cc1ccccc1	3.16 µM (active)	–
CCOc1ccc(-n2c(SCC(=O)Nc3ccc(OC)cc3OC)nc3c(c2=O)SCC3)cc1	5.01 µM (active)	–
CCOC(=O)c1[nH]c(C(=O)O)c(CCN(CC)CC)c1C	–	7.09%
CC[N+](CC)(CC)CCOc1ccc(/C=C\c2ccccc2)cc1	–	4.13%
Cc1cccc(/C=N\Nc2cn[nH]c(=O)c2Cl)c1	10 µM (active)	–
O=C1CC(c2cccc(F)c2)SC(N(c2ccccc2)c2ccccc2)=N1 (configuration not stated)	5.01 µM (active)	–
COc1ncnc(NS(=O)(=O)c2ccc(N)cc2)c1OC	–	-33.9% [at 25.6 µM]
Cc1cccc(NC(=S)NC(=O)c2cccs2)n1	3.55 µM (active)	–
CN(C)c1ncc2nc(-c3cccs3)c(=O)n(Cc3cccs3)c2n1	–	-12.8%
COC(=O)C/C=C1\c2ccccc2[C@H](OC)[C@H]1C	–	23.9% [at 11.4 µM]
COc1ccc(C2=Nc3cccc4cccc(c34)N2)cc1	–	-28.3%
O=C(O)/C=C1\NC(=O)c2ccccc21	–	-15.3%
O=C(O)Cn1c(-c2ccccc2)nc2ccccc21	–	-3.11%
CCOc1ccc(OCC)c(-c2c(=O)n(OCc3ccc(C(C)(C)C)cc3)c3ccccc3[n+]2[O-])c1	1.58 µM (active)	–
